In the library only some 5.5% were active in any assay of this set; here they are far more common.
ELG1 DNA repair = blocks ELG1-dependent DNA repair in HEK293T cells; HEK293T ELG1-luciferase reporter, luminescence, 16 h; DNA damage induced by 5-fluorouridine; Potency, µM (series often up to 46.1 µM), for the others: at the highest dose activity change, negative = inhibition, most hits filed as inhibitors; 2.3% of 330,000 active; AID 504467; note: potency is the fitted concentration of half-maximal effect; nearly all actives have a fitted effect of over 55% in size
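5-Fluorouridine DNA damage + compound/DMSO, 2,000 cells/well, 16 h, 37 °C/5% CO2. ONE-Glo, 30 min RT, luminescence. Readout = decrease in reporter signal.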
FBPA coupling cs = coupling enzyme interference in Giardia aldolase counter-screen; coupling enzyme system counterscreen, AmpLite Red fluorescence; AID 2472; activity change, negative = inhibition, % at 58.2 µM, hits read low; 0.67% of 290,000 active; in the data active = activity change below about -30%
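Fluorescence at 525 nm excitation and 598 nm emission measured inhibition of the coupled detection system without aldolase. Compounds (at 57.5 uM final) were preincubated 10 min at room temperature with coupling enzyme reagent before a 20 min substrate/AmpLite Red step.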
Sfp PPTase inh = Sfp phosphopantetheinyl transferase inhibition | AID 1490 | 3.5% of 310,000 active | Potency, µM, without a hit: largest response in the series, negative = inhibition, actives largely listed as inhibitors | Biochemical Sfp PPTase activity, qHTS | Q9F4F7;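 note: the enzyme is Sfp with the accession as filed and its product quenches rhodamine fluorescence; potency is the fitted concentration of half-maximal effect; 0% = enzyme reaction without inhibitor and -100% = no enzyme wells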
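Buffer: 50 mM Hepes-Na pH 7.6, 10 mM MgCl2, 0.01% Nonidet P-40, 0.01% BSA. Enzyme 15 nM, pre-exposed to compound 15 min; substrates then added and fluorescence change tracked over 30 min.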
Giardia killer = kills Giardia lamblia; Giardia lamblia trophozoite viability; activity change, % at 7.66 µM, hits read low; 0.15% of 340,000 active; AID 540267; in the data active = activity change below about -80%; inconclusive = between about -30% and that limit;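 note: parasites exposed to compound for two days anaerobically before the ATP read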
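Trophozoite viability was measured as ATP-dependent luminescence, read 15-30 min after reagent addition. Before that, parasites at 100 cells/well were exposed to compounds for 48 h, anaerobically, at 37 deg C.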
* = called active by the depositor; ? = inconclusive; / = no result shown. Unless noted, calls come from the whole dose curve; as a rule, active = well fitted curve in the direction sought with a large enough effect; inconclusive = small, poorly fitted or top-dose-only effect, or another doubt; inactive = no such curve, though single readings can be large; an effect the other way counts as inactive or inconclusive. Unless noted, % is set by controls: 0 for no effect and ±100 for the full control effect.

SMILES | ELG1 DNA repair | FBPA coupling cs | Sfp PPTase inh | Giardia killer
COc1ccc(Cn2c(O)c(C=Nc3ccc(O)cc3)c3ccccc3c2=O)cc1 | 23µM* | 1 | 1% | -20
CCOc1ccc(C(=S)NC2CCCCC2)cc1OC | ? | -1 | 45µM* | -6
CCCn1c(SC(C)C(=O)O)nc2ccccc21 (stereo not given) | 14% | 8 | 2% | 1
CCOC(=O)C1=NN(c2cccc(Cl)c2)C2=NC(C)=C(C(=O)OC)C(c3cccs3)N12 (stereo not given) | 21µM* | -4 | -8% | -3
COc1cc(C(=O)N2CCCCCCC2)cc(OC)c1OC | / | / | 10% | /
CCn1c(=N)n(CC(=O)c2ccc(Cl)c(Cl)c2)c2ccccc21 | ? | -4 | ? | -20
O=C(CN1c2ccccc2S(=O)(=O)c2ccccc21)NCc1ccc(F)cc1 | -2% | / | 11% | 8
Cc1ccc(CN2CCCNC2=O)cc1 | ? | -6 | 16% | 1
CCCc1cc(C(N)=O)c(NC(=O)c2cc(C)on2)s1 | -12% | 3 | 32µM* | -13
CCCC(=O)NC(=S)Nc1sc2c(c1C(N)=O)CCC2 | ? | -8 | 40µM* | 19
COc1cc(CN2CCSCC2)c([N+](=O)[O-])cc1OC | -19% | -2 | ? | -17
O=C(N/N=C/c1cc([N+](=O)[O-])ccc1O)c1cccc2cc[nH]c12 | 4.6µM* | 2 | 6% | -1
Brc1ccc2oc(-c3ccn[nH]3)cc2c1 | ? | -1 | 22% | -13
COc1ccc(CNc2nc(-c3ccc(N(C)C)cc3)nc3ccccc23)c(OC)c1 | / | -37* | 18µM* | /
COc1ccccc1C(CNC(=O)c1cc(C)nc2ccccc12)N(C)C (stereo not given) | 18% | 4 | 6% | -18
O=C1C(=O)c2ccc(-c3ccccc3)cc2-c2ccccc21 | 9.2µM* | -72* | 1% | -1
O=C(CCC(=O)Nc1ccc(F)cc1)N/N=C/c1cccnc1 | -1% | -1 | 25% | 1
CCN(c1ccccc1)S(=O)(=O)c1cccc(C(=O)NCC(c2cccs2)N2CCOCC2)c1 (stereo not given) | -15% | / | / | 7
CN1C(=O)/C(=C/C=C2/CCCN2C)N(C)C1=S | ? | -42* | 79µM* | -6
CC(C)C(NC(=O)CCNC(=O)c1ccc(C(C)(C)C)cc1)c1nc2ccccc2[nH]1 (stereo not given) | 17% | / | / | -1
CCN(C(=O)COC(=O)CSc1ccc(C(N)=O)cc1[N+](=O)[O-])C1CCCCC1 | 7% | -3 | 4% | -11
O=C(CNC(=O)c1ccncc1)N/N=C/c1ccc(O)cc1O | -11% | 2 | 21% | 9
CN(C)c1ccnc2sc(C(=O)c3ccc(Br)cc3)c(N)c12 | ? | -5 | -30% | -6
Cc1ccc(-c2[nH][nH]c(=O)c(=O)c2N=Nc2ccccc2)cc1 | -9% | -1 | 13% | -92*
CC(C)(CO)[C@H](O)C(=O)NCCCO | / | 3 | 1% | /
SMILES | ELG1 DNA repair | FBPA coupling cs | Sfp PPTase inh | Giardia killer
c1coc(-c2nnc(-c3ccco3)nn2)c1 | 9% | -44* | -65% | -26
COc1ccc(/C=N/NC(=O)c2c(-c3ccccc3)noc2C)cc1 | 1% | -2 | -8% | 0
COc1ccc(C(=O)Cn2c(Cl)nc3c2c(=O)n(C)c(=O)n3C)cc1 | 16µM* | 4 | 13µM* | 9
C/C=C\C(=O)Nc1cccc(C2=NOC3(C2)C[C@@H](C(N)=O)N(C(=O)CC(c2ccccc2)c2ccccc2)C3)c1 (stereo not given in full) | ? | 2 | -10% | 5
Cc1cc(C)c(O)c(-c2cc(C(=O)Nc3cccnc3)[nH]n2)c1 | 21µM* | -2 | 0% | 3
O=C(NNC(=O)C12CC3CC(CC(C3)C1)C2)c1ccccc1[N+](=O)[O-] | 12% | 11 | 7% | -19
COc1ccc(/C=N/NC(=O)c2nc(-c3ccccc3)cc(-c3ccccc3)n2)cc1 | 6.5µM* | 1 | -6% | -1
O=C(CSc1nnc(NC(=O)c2ccc(F)cc2)s1)NC1CCCC1 | ? | 0 | 9% | ?
COCCNc1nnc(SCC(=O)Nc2nnc(-c3ccccc3)o2)s1 | 20% | / | / | 12
CC1=C(C(=O)O)N2C(=O)C(NC(=O)c3ccn(C)n3)C2SC1 (stereo not given) | 3% | 0 | 22µM* | 13
Cc1ccc(C(=O)NNCC(=O)Nc2ccc(Cl)cc2F)cc1 | 17% | / | / | -12
Cc1cccc(N2CCN(S(=O)(=O)c3ccc4c(c3)CCCN4C(=O)C3CCC3)CC2)c1C | -13% | -1 | 6% | ?
CC(=O)c1cccc(NC(=O)CN(C)S(=O)(=O)c2ccc3c(c2)CC(C)N3C(C)=O)c1 (stereo not given) | -4% | 1 | 29% | 2
Cc1ccc(N2CC(C(=O)N/N=C/c3c(F)cccc3Cl)CC2=O)cc1 (stereo not given) | 9.2µM* | 1 | -1% | -3
COc1ccc(-n2cnnc2SCC(=O)N2CCN(c3ccccc3)CC2)cc1 | ? | 2 | 0% | -19
C=C1CSc2nc(=O)c3c4c(sc3n21)CCC4 | 21µM* | 0 | -7% | -6
COc1ccc(Cc2nc(=S)[nH][nH]2)cc1Br | -6% | 5 | 35µM* | -25
CCOC(=O)c1sc(NC(=O)CSc2nc(C)cc(-c3ccccc3)n2)c(C#N)c1C | 23% | 5 | 8.9µM* | 16
COc1cc(C(=O)OCC(=O)Nc2c(F)c(F)c(F)c(F)c2F)cc(OC)c1OC | 26µM* | 2 | 19% | -9
CC(C)CCCC(C)NC(C)C (stereo not given) | / | / | 12% | /
COn1c(C)c(C)c2c3nonc3ccc21 | 0% | -39* | 1% | 0
COc1ccc(N2C(=O)C3C(C2=O)C(C(=O)c2ccc(Cl)cc2)N2CCCC32)cc1 (stereo not given) | ? | -6 | 28µM* | 6
N#Cc1ccc(C(=O)N(Cc2ccco2)Cc2cccs2)cc1 | / | / | / | 8
O=[N+]([O-])c1ccc(C=NNC(=S)NN=Cc2ccc([N+](=O)[O-])cc2)cc1 | / | / | / | 7
Cc1c(C(=O)N(C)C)sc2nc(-c3ccccn3)[nH]c(=O)c12 | ? | 1 | 89µM* | -14
Cc1ccc(NC2=C(N3CCOCC3)C(=O)c3ccccc3C2=O)cc1 | ? | -50* | -9% | -19
O=S(=O)(c1cccc(-c2csc(N/N=C/c3ccco3)n2)c1)N1CCOCC1 | 23µM* | -1 | 2% | 3
C/C=C1\COC(C(=O)NCCOCCO)(C(F)(F)F)C=C1C=C1CCCCC1 (stereo not given) | / | 0 | -4% | 15

Compound activity deposited in PubChem by National Center for Advancing Translational Sciences (NCATS).
